Assay results published in PubChem BioAssay (NCATS).
Results filed as inconclusive are left out. Active and inactive are the calls of the source. Calls follow the shape of the dose curve; as a rule, active = well fitted curve in the direction sought with a large enough effect; inconclusive = small, poorly fitted or top-dose-only effect, or another doubt; inactive = no such curve, though single readings can be large; an effect the other way counts as inactive or inconclusive.

What was measured:
[1] = target: N-terminal Xaa-Pro-Lys N-methyltransferase 1 (Homo sapiens) (UniProt Q9BV86); experiment: qHTS Assay for Inhibitors of N-terminal methyltransferase 1 (NTMT1): LOPAC validation of the NTMT1 SAHH-coupled ThioGlo3 Assay (AID 1347143);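 also: SAH from peptide methylation measured as thiol fluorescence via SAHH coupling and ThioGlo3; nearly all actives have a fitted effect of over 70% in size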
Summary of the method: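 Recombinant human NTMT1 (125nM) was pre-incubated 1 min at room temperature with compounds over a concentration range, then a mix of 100uM SAM, 10uM SAHH and 15uM ThioGlo3 (concentrations in added reagent) was added. ThioGlo3 fluorescence (ex 340/em 450nm) after 30 min was normalized to the initial reading.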

[2] = target: Lysine-specific demethylase 5B (Homo sapiens) (UniProt Q9UGL1); experiment: Optimization screen for KDM5B Histone Demethylases FDH coupled qHTS against the LOPAC library (AID 1347166)
Summary of the method: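 KDM5BDeltaAP (200nM final) preincubated 10 min with compound, then 12.5uM H3K4Me3, 25uM a-ketoglutarate, ascorbate, Fe(II), NAD+ and FDH added; 50mM HEPES pH 7.5, 0.01% Tween-20. NADH fluorescence (340/450 nm) change over 30 min, room temperature.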

[3] = Confirmatory screen GU Rhodamine qHTS for Zika virus inhibitors qHTS (AID 1347157); also: potency is read from the fitted curve at half-maximal effect; nearly all actives have a fitted effect of over 70% in size
Summary of the method: (§1)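 Compounds, tested up to 114 microM, were incubated for 15 minutes with 25 nM unlinked NS2B-NS3 protease at pH 8.0. Cleavage of 1.5 microM Rhodamine110 substrate was then followed by fluorescence for 15 minutes.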

[4] = test system: Zika virus NS2B-NS3 protease (linked construct); experiment: Primary screen NINDS Rhodamine qHTS for Zika virus inhibitors (AID 1347160); also: nearly all actives have a fitted effect of over 55% in size; also: potency is read from the fitted curve at half-maximal effect
Summary of the method: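 Percent inhibition, normalized to uninhibited and enzyme-free controls, is fitted to a 4-parameter Hill equation. Fluorescence change comes from a 15-min cleavage of 1.5 microM bis-peptide Rhodamine110 substrate by 25 nM linked NS2B-NS3 at room temperature.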

[5] = test system: Zika virus NS2B-NS3 protease (linked construct); experiment: Confirmatory screen NINDS AMC qHTS for Zika virus inhibitors (AID 1347152); also: nearly all actives have a fitted effect of over 70% in size; also: potency is read from the fitted curve at half-maximal effect
Summary of the method: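 Linked NS2B-NS3 1 nM, Tris pH 8.0/0.01% Tween 20; cpd 15 min RT dark; + Nle-KRR-AMC 10 µM (Km 18.3 µM); read 0 and 15 min, 340/450 nm; %inh vs controls, 4-param Hill.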

[6] = test system: Zika virus NS2B-NS3 protease (unlinked complex); experiment: Confirmatory screen GU AMC qHTS for Zika virus inhibitors (AID 1347153); details: Recombinant NS2B-NS3 protease, AMC substrate fluorescence; also: potency is read from the fitted curve at half-maximal effect; nearly all actives have a fitted effect of over 70% in size
Summary of the method: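 Unlinked enzyme 25 nM, Tris pH 8.0/0.01% Tween 20; cpd 15 min RT, dark; + AMC substrate 10 µM (Km 18.3 µM); 340/450 nm read at t0 and 15 min; % inhibition → 4-param fit.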

[7] = ZIKV-mCherry secondary qHTS for Zika virus inhibitors (AID 1347158); also: potency is read from the fitted curve at half-maximal effect
Summary of the method: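 Vero, 5,000 cells/well, o/n 37 °C; cpd pin-transferred in DMSO; ZIKV-mCherry MOI 1, 48-72 h 37 °C; 32% PFA stock fix, Hoechst; imaged 10x DAPI/mCherry; mCherry+ threshold 450 RFU; % infection.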

[8] = test system: Zika virus NS2B-NS3 protease (unlinked complex); experiment: Primary screen GU Rhodamine qHTS for Zika virus inhibitors: Unlinked NS2B-NS3 protease assay (AID 1347159); also: nearly all actives have a fitted effect of over 60% in size; also: potency is read from the fitted curve at half-maximal effect
Summary of the method: as §1

[9] = Vero cells viability qHTS for Zika virus inhibitors (AID 1347167)
Summary of the method: (§2)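 Cells seeded at 2.5 x 10^5 cells/mL in DMEM with 4% FBS and attached overnight at 37 degrees C, then exposed to compound for 24 to 48 hours. Viability read as ATP content by CellTiter Glo luminescence.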

[10] = HepG2 cells viability qHTS for Zika virus inhibitors (AID 1347168)
Summary of the method: as §2

[11] = test system: Zika virus NS2B-NS3 protease (linked); experiment: 384 well plate NINDS AMC confirmatory qHTS for Zika virus inhibitors (AID 1347163); also: nearly all actives have a fitted effect of over 50% in size; also: potency is read from the fitted curve at half-maximal effect
Summary of the method: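 Linked NS2B-NS3 protease (final 5 nM, 30 nM or 60 nM) was preincubated with compounds (final up to 1 mM) for ~15 minutes. Ac-VKTGKR-AMC substrate (final 30 microM) then reacted for 25 minutes at room temperature in the dark. Fluorescence (ex 355/em 460 nm) was normalized to no-enzyme and no-inhibitor controls.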

[12] = test system: Zika virus NS2B-NS3 protease (linked construct); experiment: 384 well plate NINDS Rhodamine confirmatory qHTS for Zika virus inhibitors (AID 1347164);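 also: fluorescence from protease cleavage of Ac-LKRR-rhodamine 110 substrate; nearly all actives have a fitted effect of over 65% in size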; also: potency is read from the fitted curve at half-maximal effect
Summary of the method: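 Fluorescence read at ex 485 nm/em 538 nm, 25 min after adding 10 microM Ac-LKRR-Rd substrate at room temperature in the dark; signal normalized to no-enzyme and no-inhibitor controls. Enzyme final 5, 30 or 60 nM; compounds, ~15 min preincubation.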

[13] = test system: Zika virus NS2B-NS3 protease; experiment: Primary screen GU AMC qHTS for Zika virus inhibitors (AID 1347154); also: nearly all actives have a fitted effect of over 70% in size
Summary of the method: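 Unlinked Zika NS2B hydrophilic domain–NS3 protease complex at 25 nM in 10 mM Tris-HCl pH 8.0, 0.01% Tween 20, with an AMC peptide substrate. Fluorescence change (340/450 nm) over 15 min at room temperature, normalized to controls, fitted to 4-parameter Hill.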

[14] = target: Furin (Homo sapiens) (UniProt P09958); experiment: Furin counterscreen qHTS for Zika virus inhibitors (AID 1347149); also: nearly all actives have a fitted effect of over 70% in size; also: potency is read from the fitted curve at half-maximal effect
Summary of the method: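 Fluorogenic cleavage of BOC-RVRR-AMC (2 microM final, Km ~15 µM) was monitored (ex 340, em 450 nm) at 37C after 15 min RT preincubation of 5 nM furin with compounds in HEPES pH 7.0 buffer with CaCl2 and Triton X-100. Percent inhibition was fitted to a 4-parameter Hill curve.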

[15] = qHTS of pediatric cancer cell lines to identify multiple opportunities for drug repurposing: Primary screen for SK-N-SH cells (AID 1347098); details: SK-N-SH viability, CellTiter-Glo luminescence, 48 h; also: potency is read from the fitted curve at half-maximal effect; nearly all actives have a fitted effect of over 65% in size
Summary of the method: (§3)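 Cells (500-1,000/well) rested 5 h, then received compounds for 48 h; metabolically active cells were measured by CellTiter-Glo luminescence. Final concentrations spanned up to 46 µM (MIPE, 11-point) or 0.59 nM-46 µM (NPC, 8-point) in primary screens, 11-point in follow-ups.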

[16] = qHTS of pediatric cancer cell lines to identify multiple opportunities for drug repurposing: Primary screen for BT-12 cells (AID 1347101); details: BT-12 viability, CellTiter-Glo luminescence, 48 h; also: potency is read from the fitted curve at half-maximal effect; nearly all actives have a fitted effect of over 25% in size
Summary of the method: as §3

[17] = qHTS of pediatric cancer cell lines to identify multiple opportunities for drug repurposing: Primary screen for Rh18 cells (AID 1347102); details: Rh18 rhabdomyosarcoma viability, CellTiter-Glo luminescence, 48 h; also: potency is read from the fitted curve at half-maximal effect; nearly all actives have a fitted effect of over 65% in size
Summary of the method: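 Viability after 48 h compound treatment at 37C, 500-1,000 cells/well, read as ATP luminescence with CellTiter-Glo. Primary screens used 11-point (MIPE, 0.78 nM-46 µM) or 8-point (NPC, 0.59 nM-46 µM) final concentrations; follow-up screens used 11-point dilutions.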

[18] = qHTS of pediatric cancer cell lines to identify multiple opportunities for drug repurposing: Primary screen for OHS-50 cells (AID 1347103); details: OHS-50 osteosarcoma viability, CellTiter-Glo luminescence, 48 h; also: potency is read from the fitted curve at half-maximal effect; nearly all actives have a fitted effect of over 40% in size
Summary of the method: as §3

Measured: Potency

Chain of Furin (Homo sapiens) (P09958 whole entry, looked up): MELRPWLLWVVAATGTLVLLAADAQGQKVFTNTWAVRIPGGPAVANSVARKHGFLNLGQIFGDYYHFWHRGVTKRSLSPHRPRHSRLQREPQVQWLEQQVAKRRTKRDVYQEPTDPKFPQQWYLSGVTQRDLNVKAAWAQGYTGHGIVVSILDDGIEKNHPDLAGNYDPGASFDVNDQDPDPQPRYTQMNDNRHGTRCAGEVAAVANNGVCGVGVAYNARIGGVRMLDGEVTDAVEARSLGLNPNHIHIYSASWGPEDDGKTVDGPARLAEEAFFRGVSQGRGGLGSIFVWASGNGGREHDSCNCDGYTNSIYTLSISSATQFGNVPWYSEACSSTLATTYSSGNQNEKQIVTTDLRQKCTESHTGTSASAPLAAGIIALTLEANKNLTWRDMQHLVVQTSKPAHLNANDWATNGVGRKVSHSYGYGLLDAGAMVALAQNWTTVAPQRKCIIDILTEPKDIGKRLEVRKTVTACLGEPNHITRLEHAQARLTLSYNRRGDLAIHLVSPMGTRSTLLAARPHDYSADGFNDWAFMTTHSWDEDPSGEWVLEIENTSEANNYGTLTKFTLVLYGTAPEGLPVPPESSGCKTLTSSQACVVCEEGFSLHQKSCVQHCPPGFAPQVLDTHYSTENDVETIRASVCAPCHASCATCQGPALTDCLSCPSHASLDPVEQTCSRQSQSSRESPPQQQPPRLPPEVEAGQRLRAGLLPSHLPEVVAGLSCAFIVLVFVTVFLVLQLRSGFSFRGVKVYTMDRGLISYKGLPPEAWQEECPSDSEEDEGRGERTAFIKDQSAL
Chain of Lysine-specific demethylase 5B (Homo sapiens) (Q9UGL1 whole entry, looked up): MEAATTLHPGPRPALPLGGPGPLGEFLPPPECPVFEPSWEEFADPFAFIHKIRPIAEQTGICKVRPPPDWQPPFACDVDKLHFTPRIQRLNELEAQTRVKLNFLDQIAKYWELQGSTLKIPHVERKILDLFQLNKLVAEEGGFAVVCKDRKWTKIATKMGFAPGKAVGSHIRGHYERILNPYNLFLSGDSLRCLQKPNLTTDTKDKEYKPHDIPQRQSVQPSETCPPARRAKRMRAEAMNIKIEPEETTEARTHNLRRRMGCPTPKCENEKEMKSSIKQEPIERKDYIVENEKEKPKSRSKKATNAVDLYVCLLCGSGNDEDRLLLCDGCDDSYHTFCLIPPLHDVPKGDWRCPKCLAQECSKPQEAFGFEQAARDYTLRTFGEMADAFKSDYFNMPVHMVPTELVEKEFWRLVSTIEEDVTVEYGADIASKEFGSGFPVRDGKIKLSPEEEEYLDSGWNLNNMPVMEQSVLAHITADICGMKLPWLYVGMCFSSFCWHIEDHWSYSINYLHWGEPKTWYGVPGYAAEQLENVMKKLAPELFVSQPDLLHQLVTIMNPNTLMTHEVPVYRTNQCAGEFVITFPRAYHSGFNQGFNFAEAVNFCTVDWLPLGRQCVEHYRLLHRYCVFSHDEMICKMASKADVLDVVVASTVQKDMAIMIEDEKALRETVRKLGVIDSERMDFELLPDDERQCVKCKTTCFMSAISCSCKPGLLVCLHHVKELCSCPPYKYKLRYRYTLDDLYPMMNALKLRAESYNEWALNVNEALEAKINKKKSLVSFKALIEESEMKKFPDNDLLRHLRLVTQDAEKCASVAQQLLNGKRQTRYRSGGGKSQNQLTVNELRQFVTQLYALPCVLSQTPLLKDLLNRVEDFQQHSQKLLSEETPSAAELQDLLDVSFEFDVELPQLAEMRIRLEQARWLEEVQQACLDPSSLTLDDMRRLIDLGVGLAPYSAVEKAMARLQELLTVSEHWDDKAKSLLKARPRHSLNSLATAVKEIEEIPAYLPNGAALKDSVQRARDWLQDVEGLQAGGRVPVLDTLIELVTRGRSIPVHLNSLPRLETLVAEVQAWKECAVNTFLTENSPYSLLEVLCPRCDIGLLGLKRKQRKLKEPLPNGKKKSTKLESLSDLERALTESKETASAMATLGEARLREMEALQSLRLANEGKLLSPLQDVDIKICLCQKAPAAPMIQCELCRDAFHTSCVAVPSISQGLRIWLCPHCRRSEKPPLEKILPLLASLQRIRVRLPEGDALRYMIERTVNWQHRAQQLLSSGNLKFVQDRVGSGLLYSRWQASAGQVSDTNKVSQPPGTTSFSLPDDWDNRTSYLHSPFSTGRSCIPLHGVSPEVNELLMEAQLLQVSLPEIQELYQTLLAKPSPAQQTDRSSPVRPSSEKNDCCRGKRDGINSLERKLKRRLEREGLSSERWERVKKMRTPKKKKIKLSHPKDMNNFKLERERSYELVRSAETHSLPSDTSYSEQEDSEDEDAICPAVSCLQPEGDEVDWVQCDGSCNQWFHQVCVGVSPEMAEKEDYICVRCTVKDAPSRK
Chain of N-terminal Xaa-Pro-Lys N-methyltransferase 1 (Homo sapiens) (Q9BV86 whole entry, looked up): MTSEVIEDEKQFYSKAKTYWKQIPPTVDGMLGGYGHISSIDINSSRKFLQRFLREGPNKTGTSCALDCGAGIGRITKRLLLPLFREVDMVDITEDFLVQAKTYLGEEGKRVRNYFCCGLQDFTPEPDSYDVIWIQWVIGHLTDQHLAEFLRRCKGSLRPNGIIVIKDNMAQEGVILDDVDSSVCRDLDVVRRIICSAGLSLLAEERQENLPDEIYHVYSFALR

NCCCC(=O)O
inactive: [1] | [2]

CCC(C)/C=C(C)/C=C/C1=CC2=CC(=O)C3(C)OC(C)(O)C(C(=O)OC)C3C2=CO1 (stereo not drawn)
active: [3] 19.2 µM
inactive: [4]

Cc1cc(C)c2c(c1)C(N(Cc1cc(C(F)(F)F)cc(C(F)(F)F)c1)c1nnn(C)n1)CCCN2CC1CCC(C(=O)O)CC1 (stereo not drawn)
active: [5] 22.1 µM | [6] 22.1 µM | [3] 8.79 µM | [8] 3.16 µM | [4] 3.55 µM
inactive: [7] | [9] | [10]

O=C(O)c1ccc(N2C(=O)/C(=C/c3ccc(-c4ccc([N+](=O)[O-])cc4)o3)C=C2c2ccccc2)cc1
active: [5] 12.4 µM | [3] 1.56 µM | [4] 1.78 µM | [11] 22.4 µM
inactive: [7] | [12] | [9] | [10]

CC(C)C[C@H](CO)Nc1nc(S[C@@H](C)c2ccccc2)nc2nc(N)sc12
inactive: [8]
active: [3] 55.5 µM

Cc1ccc(OC[C@H](O)[C@H](C)NC(C)C)c2c1CCC2
inactive: [13] | [4]

N#Cc1ccc(N2N=C3c4ccc(C(=O)O)cc4CC[C@@H]3[C@@H]2C2CCCC2)cc1Cl
inactive: [14] | [11] | [9] | [10]
active: [5] 8.79 µM | [6] 15.6 µM | [3] 2.21 µM | [7] 2.51 µM | [8] 1.41 µM | [4] 2 µM | [12] 4.47 µM

NC(=O)C[C@@H](N)C(=O)O
inactive: [13]

CC(O)(C(=O)O)C1CCC2(C)C1CCC1(C)C2CCC2C3(C)CCC(O)C(C)(COC4OC(CO)C(O)C(O)C4O)C3CCC21C (stereo not drawn)
inactive: [14] | [5] | [9] | [10]
active: [3] 13.1 µM | [8] 7.94 µM | [11] 39.8 µM | [12] 12.6 µM

CCc1ccccc1OC[C@@H](O)CN[C@H]1CCCc2ccccc21
inactive: [13] | [8] | [4]

COc1ccc2nccc(C(=O)CC[C@@H]3CCN(CC#Cc4cc(F)cc(F)c4F)C[C@@H]3C(=O)O)c2c1
active: [3] 39.3 µM | [8] 25.1 µM
inactive: [4]

CC#C[C@@H](CC(=O)O)c1ccc(OCc2cccc(-c3ccc(C(F)(F)F)cc3)c2)cc1
active: [14] 24.1 µM | [5] 12.4 µM | [6] 13.9 µM | [3] 0.698 µM | [4] 1.58 µM | [12] 5.62 µM
inactive: [11] | [9] | [10]

CC#C[C@@H](CC(=O)O)c1ccc(OCc2ccc(CN3CCC4(C=Cc5ccccc54)CC3)s2)cc1
active: [5] 35 µM | [6] 39.3 µM | [3] 2.78 µM | [8] 3.16 µM | [4] 5.62 µM | [11] 5.01 µM
inactive: [14] | [7] | [9] | [10]

Cc1noc(-c2ccc(-c3ccc(CC(=O)O)cc3)cc2)c1NC(=O)O[C@H](C)c1ccccc1Cl
active: [14] 69.8 µM | [5] 44.1 µM | [6] 31.2 µM | [3] 5.55 µM | [8] 3.16 µM | [4] 4.47 µM | [11] 20 µM | [12] 7.94 µM
inactive: [10]

CCCCCCCOc1cc2c(cc1/C(C)=C/c1ccc(C(=O)O)cc1)C(C)(C)CCS2(=O)=O
inactive: [9] | [10]
active: [14] 55.5 µM | [5] 8.79 µM | [6] 8.79 µM | [3] 1.97 µM | [8] 1.78 µM | [4] 2.51 µM

CN[C@H]1CC[C@@H](c2ccc(Cl)c(Cl)c2)c2ccccc21
active: [15] 10.9 µM | [16] 21.9 µM | [17] 23.7 µM | [18] 15.5 µM
inactive: [2]

O=C(O)c1cccc(-c2ccc(-c3cn(C(=O)N4CCCCC4Cc4ccccc4)nn3)cc2)c1 (stereo not drawn)
inactive: [11] | [12] | [9] | [10]
active: [14] 55.5 µM | [5] 27.8 µM | [6] 31.2 µM | [3] 4.41 µM | [8] 3.98 µM | [4] 3.98 µM

CC(C)C[C@H](C(=O)O)c1cc(-c2ccc(C(F)(F)F)cc2)cc(-c2ccc(C(F)(F)F)cc2)c1
inactive: [12] | [10]
active: [14] 17.5 µM | [5] 9.87 µM | [6] 15.6 µM | [3] 3.12 µM | [4] 3.55 µM

O=C(Nc1ccc(-c2ccc(Cl)c(Cl)c2)cc1)C1=C(O)c2ccccc2S(=O)(=O)N1
inactive: [14] | [11] | [9] | [10]
active: [5] 49.4 µM | [6] 44.1 µM | [3] 2.48 µM | [8] 2.82 µM | [4] 3.98 µM | [12] 44.7 µM
